Test results reported in PubChem BioAssay AID1619 (SRMLSC, 2009).
The campaign covered roughly 220,000 compounds. About 830 (0.38%) were called active.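 How the source made its calls: active means compound inhibiting the enzyme by more than half at any dose during confirmatory dose-response retesting; inconclusive means strong single-dose inhibitors picked by rank but not retested; inactive means the rest.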 These entries were drawn from the full list. Results with a measured potency or affinity are listed apart.

Biological target: Leucine aminopeptidase (Plasmodium falciparum (isolate 3D7)) (UniProt Q8IL11)
Assay: P. falciparum M17LAP inhibitors, primary screen, biochemical, fluorogenic H-Leu-NHMec substrate, 1536-well (AID 1619);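 further: plate controls were full reaction with DMSO carrier for no effect and no enzyme background for full effect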
Details: recombinant M17LAP, H-Leu-NHMec fluorogenic kinetic assay; at 30 µM; stronger effect = higher value

Leucine aminopeptidase (Plasmodium falciparum (isolate 3D7)), sequence (Q8IL11 whole entry, looked up): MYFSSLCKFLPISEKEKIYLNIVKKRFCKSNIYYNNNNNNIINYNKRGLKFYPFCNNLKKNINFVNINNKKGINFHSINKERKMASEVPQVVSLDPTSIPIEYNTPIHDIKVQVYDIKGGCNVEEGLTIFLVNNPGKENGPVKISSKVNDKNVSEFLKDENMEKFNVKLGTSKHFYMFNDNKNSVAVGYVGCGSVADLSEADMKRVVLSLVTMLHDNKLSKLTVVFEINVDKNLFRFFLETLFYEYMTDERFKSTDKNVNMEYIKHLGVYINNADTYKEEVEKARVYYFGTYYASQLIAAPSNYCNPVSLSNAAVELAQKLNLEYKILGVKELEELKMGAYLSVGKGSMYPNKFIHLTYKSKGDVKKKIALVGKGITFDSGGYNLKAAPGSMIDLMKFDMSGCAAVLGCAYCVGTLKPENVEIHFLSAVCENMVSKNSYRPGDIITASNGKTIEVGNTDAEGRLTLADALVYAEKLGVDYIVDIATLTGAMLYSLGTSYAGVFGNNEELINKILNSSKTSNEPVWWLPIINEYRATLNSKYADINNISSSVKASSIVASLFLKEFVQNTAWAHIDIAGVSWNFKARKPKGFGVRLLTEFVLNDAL

inhibition, inactive:
COc1cc(=O)n(C)c2c(O)cccc12 4.51%
Cc1nnc(NC(=O)CSc2nnc(Cc3ccccc3)n2Cc2ccccc2)s1 14.2%
CCN(Cc1ccccc1)S(=O)(=O)c1ccc2c(c1)NC(=O)CC(=O)N2 0.95%
CCCCC1=CC2=CC(=O)C(C)(OC(=O)CC)C(=O)C2=CN1CCc1c[nH]c2ccccc12 (centres undefined) -3.57%
CCCn1c(=O)c(C(=O)N/N=C/c2ccc(F)cc2)c(O)c2ccccc21 -4.04%
O=C(Cn1nc(-c2ccccc2)c2ccccc2c1=O)Nc1ccc2c(c1)nc1n2CCOC1 -12.9%
C=CCn1c(N)cc(=O)nc1SCC(=O)Nc1ccc(C)cc1 23.5%
C=CCn1c(N)cc(=O)nc1SCC(=O)Nc1ccccc1 20%
Cn1c(=O)c2c(nc(SCC(=O)Nc3ccccc3)n2C)n(C)c1=O 0.43%
Nc1cc(=O)nc(SCC(=O)Nc2ccccc2)n1-c1ccccc1 22.1%
Nc1cc(=O)nc(SCC(=O)Nc2cccc3ccccc23)n1CCc1ccccc1 43.5%
C=CCn1c(SCC(=O)Nc2ccccc2OC)nc(O)c(CC)c1=O 35.8%
C=CCn1c(SCC(=O)Nc2cccc3ccccc23)nnc1-c1cnccn1 1.49%
Cn1ccnc1SCC(=O)Nc1cccc2ccccc12 16.9%
COc1cc2c(cc1NC(=O)/C=C/c1ccc([N+](=O)[O-])cc1)oc1ccccc12 -1.67%
CC1=C/C(=N\NC(=O)c2ccc(O)cc2)CC1 12.2%
COc1ccccc1-c1nnc(SC(C(=O)c2c[nH]c3ccccc23)c2ccccc2)n1C (centres undefined) 6.65%
CCCC(=O)NNC(=O)CCC(=O)Nc1ccccc1Cl 6.3%
Cc1cc(-c2onc(C)c2C(=O)O)no1 -2.33%
CC(C)C1CC(CCN2CCCCC2)(c2ccccc2)CCO1 (centres undefined) -6.12%
CC(=O)N1CCc2cc(C(=O)CN3CCN(c4ccccn4)CC3)ccc21 8.66%
COc1ccc(Cl)cc1-c1nc(SCC(=O)NC(C)C(C)C)n[nH]1 (centres undefined) -5.32%
CCc1c(O)nc(SCC(=O)Nc2ccccc2)n(-c2ccccc2)c1=O -0.62%
CCc1c(O)nc(SCc2ccccc2)n(C(C)CC)c1=O (centres undefined) 36.5%
O=C(NCc1ccco1)C1CC(c2ccc(Cl)cc2)=NO1 (centres undefined) 2.33%
O=Nc1c(O)n(Cc2ccc(Cl)cc2Cl)c2ccccc12 -0.24%
CC(C)(C)c1cc(C(=O)O)n(Cc2ccc(Cl)cc2Cl)n1 -0.53%
O=C(COC(=O)C1(c2ccc(Cl)cc2)CCCC1)NCc1ccco1 -0.44%
Oc1ccc(/C=N/NC(=S)Nc2cccnc2)cc1 33.2%
Fc1ccc(/C=N/NC(=S)Nc2cccnc2)cc1F 8.17%
O=C(CSc1nnc(-c2ccc(Cl)cc2)n1Cc1ccco1)NCc1ccc2c(c1)OCO2 7.75%
O=C(N/N=C/c1cccs1)c1cccc2cc[nH]c12 8.58%
C=CCOc1ccc(/C=C2\C(=N)N3N=C(S(=O)(=O)CC)SC3=NC2=O)cc1OC 1.58%
CCS(=O)(=O)C1=NN2C(=N)/C(=C\c3ccc(SCc4ccco4)o3)C(=O)N=C2S1 33.6%
COc1ccc(/C=C/C(=O)NCC(=O)N2CCC(N(C)CCN3CCOCC3)CC2)cc1OC 0.93%
COC(=O)c1sc2nc(CN3CCN(c4ccc(OC)cc4)CC3)[nH]c(=O)c2c1C 0.73%
CC(C)C(=O)Nc1ccccc1C(=O)OCC(=O)c1ccc2c(c1)OCCO2 0.77%
O=C(COC(=O)c1ccccc1NC(=O)C1CC1)c1ccc2c(c1)OCCO2 12.2%
O=Cc1ccc(-c2cccc(C(=O)O)c2)o1 17%
O=C1c2ccccc2C(=O)N1CCCc1nc(-c2ccncc2)no1 -5.77%
CCOC(=O)N1CCN(C(=O)CCN2C(=O)COc3ccc(C)cc32)CC1 -3.49%
Cc1c(NC(=O)CSc2nc3ccccc3s2)c(=O)n(-c2ccccc2)n1C 14.2%
CN1CCC(Oc2ccccc2Sc2ccccc2)CC1 2.7%
Cc1ccc(S(=O)(=O)Nc2ccccc2C(=O)Nc2ccc(S(=O)(=O)Nc3nccc(C)n3)cc2)cc1 -17.2%
CC(=O)Nc1ccc(NC(=O)CSc2nnc(C)c(=O)[nH]2)cc1 5.47%
Cc1cccc(C)c1NC(=O)CSc1nnc(C)c(=O)[nH]1 15.2%
Cc1nnc(SCC(=O)Nc2ccc3c(c2)OCO3)[nH]c1=O 6.76%
Cc1nnc(SCC(=O)Nc2ccccc2)[nH]c1=O 41.7%
O=c1c2ccccc2nnn1Cc1ccc2ccccc2c1 -5.34%
COc1ccc(-n2c(SC(CN3CCCCC3)CN3CCCC3=O)nc3ccccc3c2=O)cc1 (centres undefined) 0.58%
CCOc1cc(C=C2C(=O)c3ccccc3C2=O)ccc1OCC(=O)Nc1ccc(C)cc1 6.24%
CCOC(=O)C1=C(O)/C(=C/c2ccc(OCC(=O)O)c(OCC)c2)SC1=Nc1ccccc1 43.5%
CCOC(=O)C1=C(O)/C(=C/c2ccc(OCC(=O)O)c(OC)c2)SC1=Nc1ccc(OC)cc1 41.7%
CCOC(=O)C1=C(O)/C(=C/c2ccc(OCC(=O)O)c(OC)c2)SC1=Nc1ccc(OCC)cc1 38.5%
Cc1ccc(C(=O)Nc2nc3ccc(S(C)(=O)=O)cc3s2)o1 48.6%
CCOc1cc(S(=O)(=O)NC2CCCCCC2)ccc1F 4.34%
CCc1ccc(Nc2nnc(SCC(=O)N(C)C3CCS(=O)(=O)C3)s2)cc1 (centres undefined) 6.41%
Cc1ccc(Nc2nnc(SCC(=O)NC3CCS(=O)(=O)C3)s2)c(C)c1 (centres undefined) 9.77%
Cc1cccc(Nc2nnc(SCC(=O)N(C)C3CCS(=O)(=O)C3)s2)c1C (centres undefined) 35%
Cc1nc(CSc2nnc(Nc3cccc(C)c3C)s2)cs1 22.7%
Cc1cccc(Nc2nnc(SCC3CCCCO3)s2)c1C (centres undefined) 13.4%
Cc1ccc(Nc2nnc(SCC(=O)c3ccc(Br)s3)s2)c(C)c1 27.2%
O=C1CCCCC1Sc1nnc(Nc2ccccc2)s1 (centres undefined) 16.7%
Cc1cccc(Nc2nc3ccccc3s2)c1C 0.94%
CCSc1ccc2cc(OC)ccc2[n+]1CC 2.2%
Cc1ccc(NC(=O)CNCc2ccccc2)cc1Br 1.6%
CCC(C)(C)n1nnnc1CN1CCN(C(c2ccccc2)c2ccccc2)CC1 7.37%
O=C1CSC2(CCCCC2)N1CCO 15.1%
O=S1(=O)CCC(NC(=S)NC2CCS(=O)(=O)C2)C1 (centres undefined) 1.24%
CCOCCCNC(=S)N1C2CCC1CC(NC(=O)NC13CC4CC(CC(C4)C1)C3)C2 (centres undefined) 2.02%
C=CC(=O)N=c1sc2ccccc2n1-c1ccccc1 -2.28%
c1ccc(-c2ccccc2OCCCN2CCCCCC2)cc1 -1.36%
Cc1cccc(NS(=O)(=O)c2cnc[nH]2)c1 -0.29%
CCCCN=C(C)C1=C(O)CSC1=O 12.4%
CC(C)c1ccc(Nc2nnc(SC3CCOC3=O)s2)cc1 (centres undefined) 32.8%
Cc1ccc(Nc2nnc(SCC3CCCCO3)s2)cc1 (centres undefined) 13.8%
Cc1cc(C)n(-c2ccc(C(=O)Nc3nnc(C4CC4)s3)cc2)n1 4.37%
COc1ccc(OC)c(NC(=O)c2ccc(CSc3nnc(C)s3)cc2)c1 -1.27%
N/C(=N\OC(=O)COc1ccc(Br)cc1Cl)c1ccccn1 -6.93%
O=C1C(C2=NC(c3ccccn3)C3C(=O)N(c4ccc(Cl)cc4Cl)C(=O)C23)=C(O)c2ccccc21 (centres undefined) 3.81%
O=C(C1=NN(c2ccccc2)C2C(=O)N(c3ccc(Cl)cc3)C(=O)C12)c1ccccc1 (centres undefined) 4.99%
O=C1C(C2=NC(c3ccccn3)C3C(=O)N(c4ccc(OC(F)(F)F)cc4)C(=O)C23)=C(O)c2ccccc21 (centres undefined) -6.84%
O=C1C(C2=NC(c3ccccn3)C3C(=O)N(c4ccccc4)C(=O)C23)=C(O)c2ccccc21 (centres undefined) -11%
O=C(NNC(=O)c1cccc2ccccc12)c1ccc(-c2ccccc2)cc1 -1.51%
CCCCOC(=O)c1ccc(NC(=O)C(=O)NCCN(C)C)cc1 4.81%
Cn1cnc([N+](=O)[O-])c1Oc1cccc(O)c1 -5.34%
Cc1noc(NS(=O)(=O)c2ccc(NC(=O)CSc3ncccn3)cc2)c1C -8.95%
O=C(CSc1ccccc1)Nc1ccc(S(=O)(=O)Nc2ncccn2)cc1 4.72%
Cc1cc(C)nc(SCC(=O)Nc2ccc(S(=O)(=O)Nc3ncccn3)cc2)n1 0.08%
Cc1cc(NS(=O)(=O)c2ccc(NC(=O)Nc3cccc(Cl)c3)cc2)no1 41%
O=C(CSc1nc2ccccc2s1)Nn1cnnc1 6.17%
Cc1cc(NS(=O)(=O)c2ccc(NC(=O)Nc3ccccc3)cc2)no1 53.6%
Cc1cc(C)nc(NC(=O)CSc2nc3ccccc3s2)n1 -0.55%
Cc1noc(NS(=O)(=O)c2ccc(NC(=O)CSc3nc4ccccc4[nH]3)cc2)c1C -54.8%
